Results published in PubChem BioAssay (EPA / NIEHS).
Records with an inconclusive call do not appear. Active and inactive are the calls of the source. The calls were made as follows: active = hit-call score of the fitted dose curve at least 0.9, where 1 is the maximum; inconclusive = response in the unintended direction; inactive = score below 0.9.

target: human Vitamin D Receptor (VDR), VDR (gene 7421) (UniProt P11473); assay: ATG_VDR_TRANS: Attagene TRANS-FACTORIAL HepG2 Assay for human Vitamin D Receptor (VDR) (AID 2283022)
Sequence (P11473 whole entry, looked up, the tested form may be a part): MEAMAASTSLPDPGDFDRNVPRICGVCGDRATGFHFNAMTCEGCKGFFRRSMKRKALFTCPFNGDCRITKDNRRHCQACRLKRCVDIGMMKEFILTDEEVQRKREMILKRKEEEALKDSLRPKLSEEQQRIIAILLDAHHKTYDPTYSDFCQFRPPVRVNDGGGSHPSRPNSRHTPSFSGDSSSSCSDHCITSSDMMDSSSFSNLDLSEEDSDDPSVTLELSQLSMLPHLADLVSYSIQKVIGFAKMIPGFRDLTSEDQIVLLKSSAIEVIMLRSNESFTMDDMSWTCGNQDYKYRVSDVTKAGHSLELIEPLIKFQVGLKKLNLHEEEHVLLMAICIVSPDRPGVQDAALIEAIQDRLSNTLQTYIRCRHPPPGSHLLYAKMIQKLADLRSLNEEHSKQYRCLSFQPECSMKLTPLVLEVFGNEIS
Summary of the method: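 HepG2 cells were transiently transfected with multiple GAL4-UAS reporter units, so signal reflects exogenous chimeric receptor-Gal4 activity. After 24 h compound exposure, reporter mRNA was measured by RT-PCR, fluorescent labelling and capillary electrophoresis, fitted for gain of signal versus DMSO.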

| SMILES | outcome |
| --- | --- |
| C=Cc1ccc(OC(C)=O)cc1 | inactive |
| CC(=O)OCCc1ccccc1 | inactive |
| Cn1ccnc1 | inactive |
| COc1cc(C)ccc1O | inactive |
| O=c1c(O)c(-c2ccc(O)cc2O)oc2cc(O)cc(O)c12 | inactive |
| O=C(O)CCC(=O)O | inactive |
| Cc1cc(C)c(C=O)c(C)c1 | inactive |
| CCOC(=O)[C@H](O)[C@@H](O)C(=O)OCC | inactive |
| CC(=O)OCc1ccccc1 | inactive |
| CC(C)COC(=O)CC(C(=O)OCC(C)C)S(=O)(=O)O (stereo not given) | inactive |
| C=Cc1cccc(C)c1 | inactive |
| CC1CC(=O)CC(C)(C)C1 (stereo not given) | inactive |
| O=C(O[C@@H]1Cc2c(O)cc(O)cc2O[C@@H]1c1cc(O)c(O)c(O)c1)c1cc(O)c(O)c(O)c1 | inactive |
| CC1(C)C(=O)N(CO)C(=O)N1CO | inactive |
| CCC1COC(=O)O1 (stereo not given) | inactive |
| CC(=O)OC(C)c1ccccc1 (stereo not given) | inactive |
| Cc1cc(=O)[nH]c(=O)[nH]1 | inactive |
| CC1(C)[C@@H]2CC[C@@]1(C)C(=O)C2 | inactive |

| SMILES | outcome |
| --- | --- |
| CCCCc1ccc(Cl)cc1 | inactive |
| O=C(O)C1CCC(C(=O)O)CC1 (stereo not given) | inactive |
| COC(C=C(C)CCC=C(C)C)OC | inactive |
| NC(=O)Nc1ccccc1 | inactive |
| CC(C=O)c1ccccc1 (stereo not given) | inactive |
| OCCCc1ccccc1 | inactive |
| CCCCCCCCCC(C)=O | inactive |
| CC1CCC(=O)C1=O (stereo not given) | inactive |
| CC(C)(C)N | inactive |
| c1ccc2cnccc2c1 | inactive |
| CC(=O)CCC=C(C)C | inactive |
| Nc1ccc(O)c([N+](=O)[O-])c1 | inactive |
| CCCCCCCCCCCCC | inactive |
| CC(=O)OC1CCCCC1 | inactive |
| Cc1cc(C)n(CO)n1 | inactive |
| C=C(C)C1CC=C(C)C(OC(C)=O)C1 (stereo not given) | inactive |
| O=C(OCCc1ccccc1)c1ccccc1 | inactive |
